The values below come from PubChem BioAssay (NCATS).

The structures appear in SMILES notation. Records with an inconclusive call do not appear. Values without a mark were called inactive. The source made the active and inactive calls. The call rests on the fitted dose curve; in most records, active means well fitted cell-killing curve with a large enough effect; inconclusive means small, poorly fitted or top-dose-only effect, or effect the other way; inactive means no such curve, though single readings can be large or run the other way.
Potency means the concentration at half of the fitted maximal effect.

The experiment in a line: Quantitative High-Throughput drug screen in 47 multiple myeloma cell lines against the NCATS MIPE library collection: UTMC2_PLB cell viability assay (AID 1919868). Further: nearly all actives have a fitted effect of over 55% in size. To be noted: CellTiter-Glo ATP luminescence, 48 h; series mostly up to 45.8 µM; viability (% of DMSO control): at the top concentration. An excerpt: PI: Beverly A. Mock Ph.D.
Laboratory of Cancer Biology and Genetics,
Center for Cancer Research, National Cancer Institute,
National Institute of Health, Bethesda, Maryland
Drug resistance and disease progression are common in multiple myeloma (MM) patients, underscoring the need for new therapeutic combinations. […] We hypothesized that effective combinations would reduce MYC expression and enhance p16 activity. […] These preclinical data identify potentially useful drug combinations for evaluation in drug-resistant MM and reveal potential mechanisms of combined drug sensitivity.
Described herein is the primary MIPE qHTS used to cherrypick compounds. Validated compounds were then further tested for potential synergistic activiy.
[1] Peat TJ, Gaikwad SM, Dubois W, Gyabaah-Kessie N, Zhang S, Gorjifard S, Phyo Z, Andres M, Hughitt VK, Simpson RM, Miller MA, Girvin AT, Taylor A, Williams D, D'Antonio N, Zhang Y, Rajagopalan A, Flietner E, Wilson K, Zhang X, Shinn P, Klumpp-Thomas C, McKnight C, Itkin Z, Chen L, Kazandijian D, Zhang J, Michalowski AM, Simmons JK, Keats J, Thomas CJ, Mock BA. Drug combinations identified by high-throughput screening promote cell cycle transition and upregulate Smad pathways in myeloma. Cancer Lett. 2023 Aug 1;568:216284. doi: 10.1016/j.canlet.2023.216284. Epub 2023 Jun 24. PMID: 37356470; PMCID: PMC10408729.
SEQUENCE No. (e.g., 1, 2, 3, etc.); […] (e.g., Cells, Incubation, Reagent, etc.); VALUE and DESCRIPTION.
1; Cells; 5 uL; white, solid bottom 1536-well Greiner assay plate.
2; Compounds; 23 nL; Kalypsis pin tool (Wako USA) equipped with a 1536-well pin head to transfer to the assay plates.
3; Incubation; 48 hours; 37C incubation.
4; Reagent;5uL; CellTiter Glo (Promega).
5; Detector; 425V; Luminescence; Viewlux PerkinElmer.
NOTES (numbers refer to Sequence numbers above)
1. The cell-based screening methods employed in this study were like those previously published. Briefly, the corresponding myeloma cell lines were screened in 1,536-well plates with 500 cells, 5-uL per well for inhibition of cell viability (assessed by measuring ATP levels with CellTiterGlo).
2. NCATS MIPE 4.0 library of approved and investigational drugs were added using the Kalypsis pin tool. Wells treated with DMSO only for 100% viability and media only for 0% viability were used as controls.
3. The assay plates were covered and incubated for 48 hours in a 37C, 5% CO2 incubator with controlled humidity.
4. After 48 hours, CellTilter-GloTM luminescent substrate mix (Promega) reagent was added to the assay plate and plates we incubated for 5 min at room temperature.
5. Signal was measured as median relative luminescence units on a ViewLux (PerkinElmer) multiplate reader.
[1] Heske CM, Davis MI, Baumgart JT, Wilson K, Gormally MV, Chen L, Zhang X, Ceribelli M, Duveau DY, Guha R, Ferrer M, Arnaldez FI, Ji J, Tran HL, Zhang Y, Mendoza A, Helman LJ, Thomas CJ. Matrix Screen Identifies Synergistic Combination of PARP Inhibitors and Nicotinamide Phosphoribosyltransferase (NAMPT) Inhibitors in Ewing Sarcoma. Clin Cancer Res. 2017 Dec 1;23(23):7301-7311. doi: 10.1158/1078-0432.CCR-17-1121. Epub 2017 Sep 12. PMID: 28899971; PMCID: PMC6636827.
On to `Nc1nc(F)nc2c1ncn2[C@@H]1O[C@H](CO)[C@@H](O)[C@@H]1O`, for which the Potency is 0.235 µM (active).
Take `COc1cc(NCc2ccc3nc(N)nc(N)c3c2C)cc(OC)c1OC`: the Potency is 0.743 µM (active).
Turning to `CC(C)(Sc1cc(C(C)(C)C)c(O)c(C(C)(C)C)c1)Sc1cc(C(C)(C)C)c(O)c(C(C)(C)C)c1`, the Potency was 5.9 µM (active).
Consider `COc1ncnc(NS(=O)(=O)c2ccc(N)cc2)c1OC`, for which the “viability (% of DMSO control)” value is 136%.
As for `Nc1[nH]c(=O)ncc1F`, the “viability (% of DMSO control)” value is 116%.
Turning to `CCC(C)(C)c1ccc(CC(C)CN2C[C@@H](C)O[C@@H](C)C2)cc1` (stereo not given in full), the “viability (% of DMSO control)” value was 85.8%.
In the case of `COc1ccc(C(=O)CC(=O)c2ccc(C(C)(C)C)cc2)cc1`, the Potency was 3.72 µM (active).
With `COC(c1ccccc1)(c1ccccc1)[C@H](Oc1nc(C)cc(C)n1)C(=O)O`, the “viability (% of DMSO control)” value was 184%.
For `CN1CCCC(n2nc(Cc3ccc(Cl)cc3)c3ccccc3c2=O)CC1` (stereo not given), the Potency is 1.87 µM (active).
Same read-out and setting: with `NC1(c2ccc(-c3nc4ccn5c(=O)[nH]nc5c4cc3-c3ccccc3)cc2)CCC1` the figure was 1.18 µM (active); with `COC(=O)Nc1nc2ccc(Sc3ccccc3)cc2[nH]1`, 2.09 µM (active); with `C[C@@H](CN1CC(=O)NC(=O)C1)N1CC(=O)NC(=O)C1`, 2.96 µM (active).
Still for that read-out and setting: with `C1CCC(C(CC2CCCCN2)C2CCCCC2)CC1` (stereo not given) the figure was 13.2 µM (active).
With `CCOCC(O)COc1ccc(NC(=O)CC[S+](C)C)cc1` (stereo not given), the “viability (% of DMSO control)” value was 131%.
Take `O=P(O)(O)C(O)(Cc1cccnc1)P(=O)(O)O`: the “viability (% of DMSO control)” value is 177%.
With `CC(C)(C)C(=O)OCOP(=O)(COCCn1cnc2c(N)ncnc21)OCOC(=O)C(C)(C)C`, the Potency was 0.526 µM (active).
For the compound `CCCc1nc(C)c2c(=O)[nH]c(-c3cc(S(=O)(=O)N4CCN(CC)CC4)ccc3OCC)nn12`, the Potency was 10.5 µM (active).
For the compound `CCCOc1ccc(C(=O)OCCN(CC)CC)cc1N`, the “viability (% of DMSO control)” value was 142%.
As for `N[C@@H](C(=O)N[C@@H]1C(=O)N2C(C(=O)O)=C(Cl)CS[C@H]12)c1ccccc1`, the “viability (% of DMSO control)” value was 152%.
On the same count and under the same terms, with `CCn1cc(C(=O)O)c(=O)c2cc(F)c(N3CCN(C)CC3)cc21` the figure was 145%.
For the compound `Nc1nc(=S)c2[nH]cnc2[nH]1`, the Potency is 5.9 µM (active).
Consider `Cc1cccc(Nc2ccncc2S(=O)(=O)NC(=O)NC(C)C)c1`, for which the “viability (% of DMSO control)” value was 141%.
As for `CNS(=O)(=O)CCc1ccc2[nH]cc(C3CCN(C)CC3)c2c1`, the Potency was 1.05 µM (active).
As for `CCOC(=O)[C@H](CCc1ccccc1)N[C@H]1CCc2ccccc2N(CC(=O)O)C1=O`, the Potency is 29.6 µM (active).
As to `COc1cc2ncnc(Nc3cccc(Cl)c3)c2cc1OC`, the “viability (% of DMSO control)” value was 72.9%.
As for `CCn1cc(C(=O)O)c(=O)c2cc(F)c(N3CCNCC3)cc21`, the “viability (% of DMSO control)” value is 167%.
On the same count and under the same terms, to `CCn1cc(C(=O)O)c(=O)c2cc(F)c(N3CCNCC3)nc21` belongs 122%.
Take `COC(=O)Nc1nc2ccc(C(=O)c3ccccc3)cc2[nH]1`: the Potency is 2.35 µM (active).
Regarding `CCN(CC)CC#CCOC(=O)C(O)(c1ccccc1)C1CCCCC1` (stereo not given), the “viability (% of DMSO control)” value was 176%.
Consider `Cc1cccc(N(C)C(=S)Oc2ccc3ccccc3c2)c1`, for which the “viability (% of DMSO control)” value was 153%.
With `O[C@@H](CNC[C@H](O)[C@H]1CCc2cc(F)ccc2O1)[C@@H]1CCc2cc(F)ccc2O1`, the Potency was 20.9 µM (active).
In the case of `CS(=O)(=O)c1ccc([C@@H](O)[C@@H](CO)NC(=O)C(Cl)Cl)cc1`, the Potency was 13.2 µM (active).
Regarding `COc1cccc(N(C)C(=S)Oc2ccc3c(c2)CCCC3)n1`, the “viability (% of DMSO control)” value is 141%.
As for `CCOC(=O)[C@H](CCc1ccccc1)N[C@H]1CS[C@H](c2cccs2)CN(CC(=O)O)C1=O`, the Potency was 11.8 µM (active).
With `CC(C)NCC(O)c1ccc(NS(C)(=O)=O)cc1` (stereo not given), the “viability (% of DMSO control)” value was 188%.
Still for that read-out and setting: to `OC(Cn1cncn1)(Cn1cncn1)c1ccc(F)cc1F` belongs 161%.
Same read-out and setting: with `COc1ccccc1OCC(O)COC(N)=O` (stereo not given) the figure was 174%.
As for `Cc1ccc(S(=O)(=O)N[C@@H](Cc2ccccc2)C(=O)CCl)cc1`, the Potency is 13.2 µM (active).
Regarding `CC(=O)Oc1ccccc1C(=O)Nc1ncc([N+](=O)[O-])s1`, the Potency was 13.6 µM (active).
Take `CN(Cc1cc(Br)cc(Br)c1N)C1CCCCC1`: the “viability (% of DMSO control)” value was 196%.
